PubChem BioAssay (EPA / NIEHS)
Calls of active or inactive are those of the source. Rule for the calls: active = hit-call score of the fitted dose curve at least 0.9, where 1 is the maximum; inactive = score below 0.9.

molecular target: Heat shock factor protein 1 (Homo sapiens) (UniProt Q00613); assay: ATG_HSE_CIS: Attagene CIS-FACTORIAL HepG2 Assay for human Heat Shock Transcription Factor 1 (HSE) (AID 2282953); conditions: HepG2 HSE cis-reporter, Attagene RNA transcription; actives raise or lower the signal
Method: ATG_CIS is a cell-based, multiplexed-readout assay that uses HepG2, a human liver cell line, with measurements taken at 24 hours after chemical dosing in a 24-well plate.ATG_HSE_CIS is one of 52 assay component(s) measured or calculated from the ATG_CIS assay. It is designed to make measurements of mRNA induction, a form of inducible reporter, as detected with fluorescence intensity signals by Reverse transcription polymerase chain reaction (RT-PCR) and Capillary electrophoresis technology.Data from the assay component ATG_HSE_CIS was analyzed into 1 assay endpoint. This assay endpoint, ATG_HSE_CIS, was analyzed with bidirectional fitting relative to DMSO as the negative control and baseline of activity. Using a type of inducible reporter, measures of mRNA for gain or loss-of-signal activity can be used to understand the reporter gene at the transcription factor-level as they relate to the gene HSF1. Furthermore, this assay endpoint can be referred to as a primary readout, because this assay has produced multiple assay endpoints where this one serves a reporter gene function. To generalize the intended target to other relatable targets, this assay endpoint is annotated to the dna binding intended target family, where the subfamily is heat shock protein.
Human liver HepG2 cells are transiently transfected with multiple reporter transcription units (MRTUs) in 6-well plates using FuGene 6 reagent (Roche; 3 ml FuGene/1 mg DNA). The MRTU constructs are regulated by a cis-regulating element (promoter). […] A major difference between the CIS and TRANS system is that in CIS activities of endogenous TFs are measured, whereas the TRANS assay evaluates changes in activities of exogenous, chimeric NR-Gal4 proteins. […] At the end of 24 hour incubation, total RNA was isolated using TriZol reagent (Invitrogen). The isolated RNA is then reverse-transcribed using oligo(dT) primer and Mo-MLV reverse transcriptase (Invitrogen) with DNAse I (Ambion) treatment for 30 min. The one-tenth of the produced cDNA was amplified by PCR using Taq DNA polymerase (Invitrogen) and two reporter sequence-specific primers. The PCR products were fluorescently labeled by primer extension with 6-arboxyfluorescein (6-FAM) 5'-labeled reporter sequence-specific primer (2 min at 95 C, 20 s at 68 C and 10 min at 72 C) and these products were digested with 5U of HpaI (New England Biolabs) for 2h at 37 C. The fragments were purified using Qiaquick PCR columns (Qiagen), analyzed on an ABI 3130xL genetic analyzer (Applied Biosystems) with peak positions identified by using a set of X-rhodamine (ROX)-labeled MapMarker1000 molecular weight standards (BioVentures). The raw capillary electrophoresis data was processed using Attagraph software (Attagene).

Chain of Heat shock factor protein 1 (Homo sapiens) (Q00613 whole entry, looked up): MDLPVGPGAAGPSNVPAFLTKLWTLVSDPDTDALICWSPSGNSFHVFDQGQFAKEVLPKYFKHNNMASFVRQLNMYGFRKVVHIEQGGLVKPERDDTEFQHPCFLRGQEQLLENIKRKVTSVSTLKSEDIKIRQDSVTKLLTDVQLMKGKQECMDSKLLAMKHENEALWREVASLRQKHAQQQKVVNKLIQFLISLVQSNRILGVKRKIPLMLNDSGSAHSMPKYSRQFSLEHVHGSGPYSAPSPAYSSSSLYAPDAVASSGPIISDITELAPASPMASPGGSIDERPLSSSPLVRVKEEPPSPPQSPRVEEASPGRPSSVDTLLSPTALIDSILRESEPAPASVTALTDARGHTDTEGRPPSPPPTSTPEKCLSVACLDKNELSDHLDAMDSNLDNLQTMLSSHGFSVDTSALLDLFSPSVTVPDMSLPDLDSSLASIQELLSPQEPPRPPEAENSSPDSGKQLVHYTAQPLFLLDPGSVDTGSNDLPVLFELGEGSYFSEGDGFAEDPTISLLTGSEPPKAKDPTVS

Q: For CCOC(=O)CCC(=O)OCC, which outcome is on record?
A: The outcome was “inactive”.

Q: CC=Cc1ccc(O)c(OC)c1 was tested. Which outcome did it give?
A: The outcome was “inactive”.

Q: How did the AC50 turn out when CC1=C(/C=C/C(C)=C/C=C/C(C)=C/CO)C(C)(C)CCC1 was run?
A: Its AC50 is 197 µM (active).

Q: For CCCc1cc(=O)[nH]c(=S)[nH]1, which outcome is on record?
A: The outcome was “inactive”.

Q: With Cc1nc(C)nc(N2C[C@@H](C)N(c3ccnc([C@@H](C)O)n3)[C@@H](C)C2)n1 as the compound, how does the outcome read?
A: Its outcome is “inactive”.

Q: How did the outcome turn out when CCCCCC(=O)O was run?
A: The outcome was “inactive”.

Q: Which outcome does the source give for CNC(=O)[C@H]1O[C@@H](n2cnc3c(NCc4cc(Cl)ccc4OCc4cc(C)no4)ncnc32)[C@H](O)[C@@H]1N here?
A: Its outcome is “inactive”.

Q: How did the outcome turn out when CCCCCCCC=O was run?
A: The outcome was “inactive”.

Q: Which outcome does the source give for CCOC(=O)C(C)(C)Oc1ccc(Cl)cc1 here?
A: The outcome was “inactive”.

Q: How did the outcome turn out when COCCOCCOC was run?
A: The outcome was “inactive”.

Q: For Cc1cccc(Nc2cc(Cl)nc(SCC(=O)O)n2)c1C, which outcome is on record?
A: The outcome was “inactive”.

Q: With Cc1ccc2ncccc2c1 as the compound, how does the outcome read?
A: The outcome was “inactive”.

Q: With C1CCC(SSC2CCCCC2)CC1 as the compound, how does the outcome read?
A: The outcome was “inactive”.

Q: Which outcome does the source give for C[C@]12C=CC(=O)C=C1CC[C@@H]1[C@@H]2C(=O)C[C@@]2(C)[C@H]1CC[C@]2(O)C(=O)CO here?
A: Its outcome is “inactive”.

Q: How did the outcome turn out when Cc1oc(-c2ccccc2)nc1CCOc1cccc2c1ccn2CCC(=O)O was run?
A: Its outcome is “inactive”.

Q: For C=CCOC(=O)c1ccccc1C(=O)OCC=C, which outcome is on record?
A: The outcome was “inactive”.

Q: For CCCCCCCCCCCCCCCC, which outcome is on record?
A: The outcome was “inactive”.

Q: Which outcome does the source give for CCNc1cccc(C)c1 here?
A: Its outcome is “inactive”.

Q: How did the outcome turn out when CCCCCCCCCCCC(=O)OC was run?
A: Its outcome is “inactive”.

Q: With Oc1ccc2c(c1)OC[C@@H](N1CCC(O)(c3ccc(F)cc3)CC1)[C@H]2O as the compound, how does the outcome read?
A: Its outcome is “inactive”.

Q: CCCCC(CC)COC(=O)CC(C(=O)OCC(CC)CCCC)S(=O)(=O)O (stereo not given) was tested. Which outcome did it give?
A: Its outcome is “inactive”.

Q: Nc1nc(N)c2nc(CNc3ccc(C(=O)N[C@@H](CCC(=O)O)C(=O)O)cc3)cnc2n1 was tested. Which outcome did it give?
A: The outcome was “inactive”.

Q: With CNCc1cc(F)ccc1Oc1ccc(Cl)c(Cl)c1 as the compound, how does the outcome read?
A: Its outcome is “inactive”.

Q: With CCCCCCOCCO as the compound, how does the outcome read?
A: The outcome was “inactive”.

Q: How did the outcome turn out when Cc1nc(-c2ccc3c(c2)CCN(CCC2CCC(NC(=O)/C=C/c4ccc(F)cc4)CC2)CC3)no1 (stereo not given) was run?
A: Its outcome is “inactive”.

Q: CCc1c(C(=O)NN2CCCCC2)nn(-c2ccc(Cl)cc2Cl)c1-c1ccc(Br)cc1 was tested. Which outcome did it give?
A: The outcome was “inactive”.

Q: How did the outcome turn out when O=[N+]([O-])C(CO)(CO)CO was run?
A: Its outcome is “inactive”.

Q: How did the outcome turn out when COc1cccc2c1C(=O)c1c(O)c3c(c(O)c1C2=O)C[C@@](O)(C(=O)CO)C[C@@H]3O[C@H]1C[C@H](N)[C@H](O)[C@H](C)O1 was run?
A: The outcome was “inactive”.

Q: Cc1cc(NC(=O)C(=O)O)cc(C)c1Oc1ccc(O)c2c1CCC2 was tested. Which outcome did it give?
A: The outcome was “inactive”.

Q: How did the outcome turn out when CC(=O)OCCOCCOCCOC(C)=O was run?
A: Its outcome is “inactive”.

Q: Which outcome does the source give for CCCCc1ccc2c(n1)[C@@H](c1ccc(OC)cc1C[C@H](C)C(=O)O)[C@H](C(=O)O)[C@H]2c1ccc2c(c1)OCO2 here?
A: Its outcome is “inactive”.

Q: With CC(CO)OC(C)CO (stereo not given) (tested in a mixture with another compound) as the compound, how does the outcome read?
A: Its outcome is “inactive”.

Q: Which outcome does the source give for NS(=O)(=O)c1cc2c(cc1Cl)NCNS2(=O)=O here?
A: Its outcome is “inactive”.

Q: With Clc1cc(Cl)c(Cl)cc1Cl as the compound, how does the outcome read?
A: The outcome was “inactive”.

Q: Which outcome does the source give for NCCO here?
A: The outcome was “inactive”.

Q: Which outcome does the source give for c1cc(-c2ccncc2)ccn1 here?
A: Its outcome is “inactive”.

Q: How did the outcome turn out when Cc1cccc(C)c1O was run?
A: The outcome was “inactive”.

Q: FC(F)(F)C(F)(F)C(F)(F)C(F)(F)C(F)(F)C(F)(F)CCI was tested. Which outcome did it give?
A: The outcome was “inactive”.

Q: How did the outcome turn out when CC(=O)C(C)=CC1C(C)=CCCC1(C)C (stereo not given) was run?
A: Its outcome is “inactive”.

Q: CCCCCCCCCCO was tested. Which outcome did it give?
A: Its outcome is “inactive”.
